The results in this text go back to paper PMC10812921, “Transcriptional Coactivator BOB1 (OBF1, OCA-B) Modulates the Specificity of DNA Recognition by the POU-Domain Factors OCT1 and OCT2 in a Monomeric Configuration”.

For one assay, the target named is POU1 (OCT1 POU domain) (human, UniProt P14859 260-458). The experiment in a line: EMSA-SELEX-seq; no BOB1; 20 mM Tris-HCl pH 7.6, 140 mM NaCl, 10% glycerol, 0.5 mM EDTA, 0.05% Triton X-100, 0.1 mg/mL BSA, 0.1 mg/mL poly(dI-dC), 5 mM DTT, room temperature, 20 min; high values mean tight binding. The conditions noted are these: protein: recombinant; dsDNA, one strand shown. A digest of the protocol: (§1)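 After expression in E. coli BL21, tagged POU-domain proteins were purified under denaturing conditions and then renatured. Each binding reaction held 30 ng protein and 300 ng of a PCR-amplified double-stranded random 35-nt library in 20 μL Tris–HCl pH 7.6 binding buffer, with or without 28 ng coactivator protein, for 20 min at RT. Bands holding complexes were cut from native 6% PAGE, eluted and PCR-amplified across four rounds, and the output was Illumina-sequenced. The value given for binding preference is the share, in percent, of sequenced 8-mers fitting a motif pattern.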
Chain of POU1 (OCT1 POU domain) (P14859 260-458): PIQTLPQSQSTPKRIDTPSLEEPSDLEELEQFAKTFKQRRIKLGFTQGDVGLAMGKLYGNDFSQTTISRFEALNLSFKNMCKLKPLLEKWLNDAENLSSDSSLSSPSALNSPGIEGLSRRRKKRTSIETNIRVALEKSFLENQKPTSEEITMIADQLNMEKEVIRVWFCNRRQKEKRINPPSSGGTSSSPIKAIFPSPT
(In general: A gel shift assay detects complexes by their altered migration in electrophoresis.)
As to ATATGAAT, the binding signal is 0.243 % of ANNNNAAN 8-mers.
Same read-out and setting: the result for AGCCGAAT reads 0.0313 % of ANNNNAAN 8-mers.
Same read-out and setting: the result for AGATCAAG reads 0.0305 % of ANNNNAAN 8-mers.
For the sequence ACAGCAAT, the binding signal was 0.0286 % of ANNNNAAN 8-mers.
On the same count and under the same terms, as for ATCCAAAT, the figure is 0.131 % of ANNNNAAN 8-mers; as for ACCCTAAA, 0.0137 % of ANNNNAAN 8-mers.
In the case of AACATAAC, the binding signal is 0.0526 % of ANNNNAAN 8-mers.
For AGTCTAAG, the binding signal was 0.0236 % of ANNNNAAN 8-mers.
As to AAGGTAAG, the binding signal was 0.0416 % of ANNNNAAN 8-mers.
For AAGCCAAC, the binding signal was 0.0137 % of ANNNNAAN 8-mers.
Still for that read-out and setting: as for AATGAAAG, the figure is 0.0751 % of ANNNNAAN 8-mers; as for ACTAAAAA, 0.0439 % of ANNNNAAN 8-mers; as for AAAGTAAA, 0.0988 % of ANNNNAAN 8-mers.
Same read-out and setting: as for ATCGGAAA, the figure is 0.04 % of ANNNNAAN 8-mers; as for AAGTGAAA, 0.0721 % of ANNNNAAN 8-mers; as for AGGGGAAG, 0.0557 % of ANNNNAAN 8-mers.
Still for that read-out and setting: as for AGTGCAAG, the figure is 0.0187 % of ANNNNAAN 8-mers; as for ACTGCAAT, 0.0301 % of ANNNNAAN 8-mers; as for ATACCAAA, 0.0397 % of ANNNNAAN 8-mers.
On to ATATAAAC, for which the binding signal was 0.0637 % of ANNNNAAN 8-mers.
For the sequence AGTATAAA, the binding signal was 0.0744 % of ANNNNAAN 8-mers.
The same measure, in the same setting: as for ATAAAAAA, the figure is 0.0995 % of ANNNNAAN 8-mers; as for AGCACAAA, 0.0256 % of ANNNNAAN 8-mers.
Consider AGACTAAT, for which the binding signal is 0.0744 % of ANNNNAAN 8-mers.
With ATTGCAAC, the binding signal is 0.0256 % of ANNNNAAN 8-mers.
With ACGCTAAG, the binding signal is 0.0202 % of ANNNNAAN 8-mers.
As for ACGTAAAG, the binding signal was 0.0416 % of ANNNNAAN 8-mers.
Regarding AGAGGAAT, the binding signal is 0.0828 % of ANNNNAAN 8-mers.
On the same count and under the same terms, the result for ATAACAAC reads 0.0252 % of ANNNNAAN 8-mers; that for ATGATAAA, 0.104 % of ANNNNAAN 8-mers.
The same measure, in the same setting: as for AGTCTAAT, the figure is 0.147 % of ANNNNAAN 8-mers; as for ATTCTAAG, 0.0747 % of ANNNNAAN 8-mers.
Same read-out and setting: as for AACAAAAA, the figure is 0.0831 % of ANNNNAAN 8-mers; as for AAAATAAG, 0.13 % of ANNNNAAN 8-mers; as for ACAGTAAG, 0.0328 % of ANNNNAAN 8-mers.
With AGCTTAAG, the binding signal was 0.029 % of ANNNNAAN 8-mers.
On the same count and under the same terms, as for ACTCAAAC, the figure is 0.0187 % of ANNNNAAN 8-mers; as for AGGGCAAC, 0.0214 % of ANNNNAAN 8-mers.
With AGACCAAT, the binding signal was 0.0275 % of ANNNNAAN 8-mers.

For another assay, the target named is T1, POU2 (OCT2 POU domain) (human, UniProt P09086 175-386).
T1 sequence: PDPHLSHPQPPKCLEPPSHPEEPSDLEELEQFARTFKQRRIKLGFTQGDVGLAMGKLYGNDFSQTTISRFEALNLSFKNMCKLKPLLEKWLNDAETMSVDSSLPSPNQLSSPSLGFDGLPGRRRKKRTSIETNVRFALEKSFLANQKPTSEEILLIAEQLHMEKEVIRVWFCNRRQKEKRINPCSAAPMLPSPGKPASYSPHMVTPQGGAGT
The description is as above. The note with it: protein: recombinant; dsDNA, one strand shown. A digest of the protocol: as §1
In the case of ATATGAAT, the binding signal was 0.316 % of ANNNNAAN 8-mers.
The same measure, in the same setting: as for AGCCGAAT, the figure is 0.0368 % of ANNNNAAN 8-mers; as for AGATCAAG, 0.0397 % of ANNNNAAN 8-mers; as for ACAGCAAT, 0.0288 % of ANNNNAAN 8-mers.
Still for that read-out and setting: as for ATCCAAAT, the figure is 0.11 % of ANNNNAAN 8-mers.
Still for that read-out and setting: as for ACCCTAAA, the figure is 0.0173 % of ANNNNAAN 8-mers; as for AACATAAC, 0.0506 % of ANNNNAAN 8-mers; as for AGTCTAAG, 0.0322 % of ANNNNAAN 8-mers.
Take AAGGTAAG: the binding signal is 0.0478 % of ANNNNAAN 8-mers.
On to AAGCCAAC, for which the binding signal is 0.0161 % of ANNNNAAN 8-mers.
Regarding AATGAAAG, the binding signal was 0.088 % of ANNNNAAN 8-mers.
On the same count and under the same terms, as for ACTAAAAA, the figure is 0.0409 % of ANNNNAAN 8-mers.
In the case of AAAGTAAA, the binding signal was 0.0714 % of ANNNNAAN 8-mers.
Consider ATCGGAAA, for which the binding signal was 0.0409 % of ANNNNAAN 8-mers.
As to AAGTGAAA, the binding signal was 0.0587 % of ANNNNAAN 8-mers.
For the sequence AGGGGAAG, the binding signal was 0.0673 % of ANNNNAAN 8-mers.
Still for that read-out and setting: the result for AGTGCAAG reads 0.0311 % of ANNNNAAN 8-mers; that for ACTGCAAT, 0.0213 % of ANNNNAAN 8-mers; that for ATACCAAA, 0.0541 % of ANNNNAAN 8-mers.
Regarding ATATAAAC, the binding signal was 0.0719 % of ANNNNAAN 8-mers.
The same measure, in the same setting: the result for AGTATAAA reads 0.08 % of ANNNNAAN 8-mers.
With ATAAAAAA, the binding signal is 0.1 % of ANNNNAAN 8-mers.
Same read-out and setting: as for AGCACAAA, the figure is 0.0242 % of ANNNNAAN 8-mers; as for AGACTAAT, 0.102 % of ANNNNAAN 8-mers; as for ATTGCAAC, 0.0178 % of ANNNNAAN 8-mers.
The same measure, in the same setting: the result for ACGCTAAG reads 0.0167 % of ANNNNAAN 8-mers.
The same measure, in the same setting: as for ACGTAAAG, the figure is 0.0409 % of ANNNNAAN 8-mers; as for AGAGGAAT, 0.115 % of ANNNNAAN 8-mers; as for ATAACAAC, 0.0391 % of ANNNNAAN 8-mers.
ATGATAAA: the binding signal was 0.131 % of ANNNNAAN 8-mers.
On to AGTCTAAT, for which the binding signal was 0.166 % of ANNNNAAN 8-mers.
Same read-out and setting: as for ATTCTAAG, the figure is 0.0857 % of ANNNNAAN 8-mers.
For AACAAAAA, the binding signal is 0.0662 % of ANNNNAAN 8-mers.
The same measure, in the same setting: as for AAAATAAG, the figure is 0.125 % of ANNNNAAN 8-mers; as for ACAGTAAG, 0.0253 % of ANNNNAAN 8-mers.
Turning to AGCTTAAG, the binding signal is 0.0391 % of ANNNNAAN 8-mers.
Same read-out and setting: as for ACTCAAAC, the figure is 0.027 % of ANNNNAAN 8-mers.
For the sequence AGGGCAAC, the binding signal is 0.0219 % of ANNNNAAN 8-mers.
Still for that read-out and setting: the result for AGACCAAT reads 0.0219 % of ANNNNAAN 8-mers.
